Source: PubChem BioAssay (National Center for Advancing Translational Sciences (NCATS))
Shiga inhibitor: blocks Shiga toxin action in Vero cells; 290,000 compounds, 9.2% hits; Vero cells, Shiga toxin protein synthesis inhibition reporter; AID 2315; inhibition, % at 38.7 µM; in the data active = inhibition mostly above about 28%, no sharp cut-off; inactive = mostly below about 43%; also: 0% is about no effect
Pf growth 96h: P. falciparum growth inhibition at 96 hour, primary screen for plastid delayed-death inhibitors; 320,000 compounds, 6.9% hits; Potency, µM (titrated, usually from 28.7 µM), inactives show at the top dose activity change, negative = inhibition, hits mostly inhibitors; P. falciparum luciferase reporter growth, 96 h; also: potency is read from the fitted curve at half-maximal effect; % is scaled to controls: 0 for no effect and ±100 for the full control effect
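Two-generation exposure (96 h) targets delayed-death phenotype. Reporter parasites carrying integrated firefly luciferase, in red cells at 2% hematocrit and 0.05% parasitemia final, kept at 37 C, 5% CO2; luminescence loss indicates inhibition.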
Cycloheximide cs: affects cycloheximide protein synthesis inhibition readout, counter-screen. cell reporter, cycloheximide protein synthesis inhibition counterscreen. max response, %. 300,000 compounds, 12% hits; in the data active = max response mostly above about 13%, no sharp cut-off; inactive = mostly below about 14%; also: read at 38.3 µM for the half of the compounds with a filed dose; 0% is about no effect
NS1 function inh: blocks influenza NS1 protein function. Potency, µM (titrated, usually from 46.1 µM), without a hit: top-dose activity, positive = more growth. 270,000 compounds, 0.4% hits. AID 2326; calls by dose curve; also: potency is read from the fitted curve at half-maximal effect; actives are rising curves; nearly all actives have a fitted effect of over 50% in size
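Growth recovery, yeast-based: influenza A NS1 expressed in S. cerevisiae causes slow growth, and suppressors are detected by OD600. The parent strain without NS1 is used as positive control.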
Sm TGR inh: inhibitors of Schistosoma mansoni thioredoxin glutathione reductase | Potency, µM (highest dose often 114 µM), for inactives: top-dose activity change, negative = inhibition, hits mostly inhibitors | 360,000 compounds, 3% hits | AID 485364 | purified TGR, DTNB reduction, TNB absorbance 405 nm | Q962Y6; also: potency is read from the fitted curve at half-maximal effect; % is scaled to controls: 0 for no effect and ±100 for the full control effect; nearly all actives have a fitted effect of over 60% in size
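First, TGR (20 nM dispensed) and NADPH were mixed with compound. Second, a 15 min room-temperature incubation followed. Third, further NADPH and then DTNB were added to start the reaction. Finally, TNB absorbance was monitored kinetically.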
Pf growth 48h: inhibits P. falciparum growth in the first generation, 48 h; P. falciparum luciferase growth in erythrocytes, 48 h; Potency, µM (doses to about 28.7 µM), for inactives: top-dose activity change, negative = inhibition, actives largely listed as inhibitors; 310,000 compounds, 5.9% hits; AID 504832; also: potency is read from the fitted curve at half-maximal effect; % is scaled to controls: 0 for no effect and ±100 for the full control effect
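Luciferase-expressing parasites in RBCs, 2% Hct / 0.1% parasitemia final; RPMI 1640 + 0.5% Albumax; 37 C, 5% CO2, one generation; luminescence read-out, lower signal = inhibition.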
The depositor's hits bear a star; ? = inconclusive; nt = no result given; [ ] = another dose, or the depositor's remark. Most compounds without a hit are left out; they make up all but 21% or so of the library. Unless noted, calls follow the shape of the dose curve; as a rule, active = well fitted curve in the direction sought with a large enough effect; inconclusive = small, poorly fitted or top-dose-only effect, or another doubt; inactive = no such curve, though single readings can be large; an effect the other way counts as inactive or inconclusive.

SMILES	Shiga inhibitor	Pf growth 96h	Cycloheximide cs	NS1 function inh	Sm TGR inh	Pf growth 48h
COc1cccc(-c2cc(C(F)(F)F)n3nc(C(=O)N4CCCCC4c4cccnc4)cc3n2)c1 (stereo not drawn)	51*	?	19*	nt	-2%	3.7µM*
COC(=O)c1ccc(N2CCN(c3ccccc3)CC2)c(N)c1	36	63%	16*	1%	5%	35%
Cc1cc(C)nc(SCC(=O)c2ccc(F)cc2F)n1	nt	15%	20*	1%	-3%	?
Cc1c(C(=O)Nc2ccc(F)cc2)nnn1-c1cccc(C(F)(F)F)c1	49*	3%	47*	nt	1%	31%
O=C(/C=C/c1ccc(S(=O)(=O)N2CCOCC2)cc1)NC(=S)Nc1ccc(N2CCOCC2)cc1	-5	?	9	20%	-15%	-13%
CCOc1ccc(NC2=C(Cl)C(=O)N(Cc3ccccc3)C2=O)cc1	-9	?	-2	9%	-19%	?
C=C(C)Cn1c(=O)c2c(nc3n2CCN3c2cccc(Cl)c2C)n(C)c1=O	-12	?	-4	-7%	8%	9.3µM*
COc1ccc(CN(C(=O)CN2C(=O)C(C)Oc3ccccc32)C2CCCC2)c(OC)c1 (stereo not drawn)	-20	8.3µM*	9	-31%	-3%	4.7µM*
CCN1C(=O)N/C(=C/c2ccc(C)o2)C1=O	12	22%	1	-25%	35µM*	23%
COC(=O)c1ccccc1S(=O)(=O)N1CCn2cccc2C1C (stereo not drawn)	-8	-18%	5	18%	?	?
Cc1ccc(C(=O)Cn2c3[n+](c4ccccc42)CC(O)CS3)cc1 (stereo not drawn)	-8	10%	2	4%	8%	?
Cn1cccc1Cc1nnc(SCC(=O)N2CCc3ccccc32)n1CCc1ccccc1	11	?	-3	1%	-33%	13µM*
Cc1oc(-c2cc(F)ccc2F)nc1CN1CCN(c2ncnc3ccccc23)CC1	19	-17%	25*	5%	3%	-27%
Cn1ncc2c(N3CCN(c4cccc(Cl)c4)CC3)ncnc21	nt	nt	nt	nt	2%	nt
Cc1ccc(NC(=O)CCC(=O)c2cccs2)cc1	52	272%	16*	-9%	-3%	nt
O=c1c(F)cn(C2CCCO2)c(=O)n1Cc1c(Cl)cccc1Cl (stereo not drawn)	15	13µM*	-2	0%	2%	nt
Cc1ccc(C(=O)OCC(=O)NCc2ccco2)cc1	-5	31%	15	-6%	-5%	nt
O=[N+]([O-])c1cccc(-c2cnc3ccccc3n2)c1	63*	-3%	24*	3%	-18%	93%
CCCCCCCCCCCC(=O)NC1CCS(=O)(=O)C1 (stereo not drawn)	-6	221%	-1	2%	nt	-1%
Clc1ccccc1C1=CC(c2ccco2)n2nnnc2N1 (stereo not drawn)	-3	24%	1	-8%	0%	4%
CC(C)(C)S(=O)(=O)c1cnc2c(-c3ccsc3)cnn2c1N	65	90%	49*	nt	0%	112%
C(=N\Nc1nncc2ccccc12)/c1ccccn1	57*	?	33*	-126%	-6%	0.83µM*
Cc1cc(C)cc(NC(=O)CCCCCN2C(=O)[C@@H]3Cc4ccccc4CN3C2=O)c1	-4	?	-1	-44%	-28%	1%
Cc1nc2cc(NC(=O)N3c4ccccc4CC3C)ccc2n1C (stereo not drawn)	33*	nt	19*	3%	-2%	154%
CCCCN(CCCC)CCNC(=O)c1cn(CC)c2ccc(S(=O)(=O)N3CCCC3)cc2c1=O	-9	1%	-11	-4%	-11%	-21%
SMILES	Shiga inhibitor	Pf growth 96h	Cycloheximide cs	NS1 function inh	Sm TGR inh	Pf growth 48h
Cc1ccc(C(=O)N2CCCCC2)cc1NC1=C(Cl)C(=O)N(Cc2ccccc2)C1=O	nt	5.2µM*	nt	nt	3%	4.7µM*
CCN(CC)C(=O)c1cc2c(=O)c3cc(Cl)ccc3oc2nc1C	14	3%	14	?	nt	52%
Cc1ccc(C(=O)CN2C(=O)C(C)Oc3ccccc32)cc1 (stereo not drawn)	39	17%	33*	-6%	nt	27%
COc1cnc(-c2ccccn2)nc1Oc1cccc(C(F)(F)F)c1	-6	1.7µM*	13	-5%	1%	2.3µM*
COc1ccc(CCN(C)C(=O)c2cc(-c3ccccc3)nc3ccc(C)cc23)cc1OC	65*	-99%	26	-5%	-15%	-28%
CCN(CC)c1ccc(/C=N/Nc2nc(C)cc(C)n2)cc1	35	?	20	-3%	-3%	?
COc1ccc(S(=O)(=O)N2CCN(CC(=O)Nc3cccc(OC)c3)CC2)cc1	20	13µM*	7	-28%	-2%	-12%
CCOc1ccccc1/C=N/n1c(C)nc2ccccc2c1=O	-9	-1%	-8	-2%	2%	-6%
CC(C)(C)Cc1nnc(NS(=O)(=O)c2ccc(F)cc2)s1	-8	?	1	-6%	-8%	2%
C(=N/Nc1nnc2c(n1)[nH]c1ccccc12)/c1cccnc1	nt	nt	nt	16%	nt	nt
Clc1ccc(C2C3=C(Nc4ncnn42)c2ccccc2CC3)cc1 (stereo not drawn)	5	?	3	-2%	-21%	nt
Oc1ccccc1C=Nc1ccccc1-c1nc2ccccc2[nH]1	75*	-1%	38*	-10%	0%	8%
O=C1N/C(=C\c2ccccc2)c2ccccc21	57*	nt	27*	-21%	4%	123%
Cc1nn(C(=O)c2cccc(Cl)c2)c(C)c1S(=O)(=O)N1CCOCC1	nt	nt	nt	nt	20µM*	nt
COc1cccc(-c2ccc(SCC(=O)NCCc3ccccc3)nn2)c1	35	16%	11	nt	-5%	1%
Cc1cccc(Cl)c1NC(=S)NCCc1ccccn1	-6	5%	-1	1%	14%	-14%
COc1cc2c(cc1OC)C(c1ccccc1)N(S(C)(=O)=O)CC2 (stereo not drawn)	-9	?	1	2%	-1%	-7%
COc1ccc(CNC(=O)c2cc(-c3ccncc3)nc3c(C)cc(C)cc23)cc1OC	-7	2%	-2	6%	-1%	?
COC(=O)c1cccc(NC(=O)/C=C/c2ccc3c(c2)OCO3)c1	21*	6%	43*	-7%	5%	243%
O=C(Cc1coc2ccc3ccccc3c12)NCc1ccccc1	14	?	6	-8%	-17%	nt
COc1ccc(NC(=O)CNc2cccc(S(=O)(=O)N3CCCCCC3)c2)c([N+](=O)[O-])c1	nt	3%	nt	nt	-2%	-8%
Cc1ccc(-c2cc(C(F)F)n3ncc(C(=O)Nc4c(C)nn(Cc5ccccc5Cl)c4C)c3n2)cc1	9	?	-2	22%	-17%	?
Cc1nc2sccn2c(=O)c1Cl	-6	-26%	-2	0%	?	-8%
CCOc1cccc(-c2c(C(=O)N/N=C/c3ccsc3)nnn2-c2nonc2N)c1	-7	?	-8	-1%	-5%	-4%
Cc1cc(C)n(-c2nc3ccccc3nc2N2CCC(C)CC2)n1	40	nt	1	-65%	7%	9.3µM*
O=C(Cc1ccc(F)cc1)Nc1ccc(S(=O)(=O)N2CCCC2)cc1	nt	?	nt	nt	1%	15%
COC(=O)C1=C(c2ccccc2OCc2ccccc2)C[C@@H]2CC[C@H]1N2C(=O)NCc1ccc(Cl)cc1	nt	?	nt	nt	-1%	9.3µM*
O=C(N/N=C/c1ccccn1)c1ccc(Br)o1	44*	?	19*	-13%	6%	?
